Tested on: Vero E6 infected with SARS-CoV-2
Test: inhibition of SARS-CoV-2 cytopathic effect; higher = more antiviral protection, active = above 15
Settings: 48 h

Measured: inhibition of SARS-CoV-2 cytopathic effect

CCN1CCCC(OC(=O)C(c2ccccc2)c2ccccc2)C1 (stereo not given) [piperidolate]
inactive: 1 nM -8.23% | 8.33 nM -7.13% | 100 nM -7.85% | 833.33 nM -6.63% | 10000 nM -10.7%

CC(C)CCC[C@@H](C)[C@H]1CC[C@H]2[C@@H]3CCC4=CC(=NO)CC[C@]4(C)[C@H]3CC[C@]12C [olesoxime]
inactive: 1 nM -0.01% | 8.33 nM 0.28% | 100 nM -0.33% | 833.33 nM -0.32% | 10000 nM 3.9%

CN1[C@H]2C[C@H](OC(=O)[C@H](CO)c3ccccc3)C[C@@H]1[C@@H](O)C2 [anisodamine]
inactive: 1 nM 1.04% | 8.33 nM 2.56% | 100 nM 3.99% | 833.33 nM 5.76% | 10000 nM 3.66%

COc1cc(OC)cc(C(=O)NNC(=O)Nc2cccc3ccccc23)c1
inactive: 1 nM 0.29% | 8.33 nM -2.09% | 100 nM -1.74% | 833.33 nM 2.71% | 10000 nM -1.92%

C=CC1=C(C)C2=CC3=NC(=C(CC(=O)O)C4=NC(=C(C)C4=C(O)O)C=c4[nH]c(c(C)c4CC)=CC1=N2)C(CCC(=O)O)C3C (stereo not given) [chlorophyllin]
inactive: 1 nM -0.57% | 8.33 nM -1.3% | 100 nM -0.92% | 833.33 nM -4.38% | 10000 nM -10.6%

Cn1ccc2cc(NC(=O)Nc3cccnc3)ccc21
inactive: 1 nM -1.98% | 8.33 nM -2.46% | 100 nM 0.51% | 833.33 nM -1.88% | 10000 nM 1.94%

COc1cc(C)[nH]c(=O)c1CNC(=O)c1c(C)n([C@H](C)C2CCOCC2)c2ccccc12
inactive: 1 nM -1.12% | 8.33 nM -1.57% | 100 nM 0.4% | 833.33 nM -4.34% | 10000 nM -4.06%

CC[N+](C)(CC)CCC[n+]1c(-c2ccccc2)c2cc(N)ccc2c2ccc(N)cc21 [propidium-iodide]
inactive: 1 nM -1.36% | 8.33 nM -0.29% | 100 nM 3.2% | 833.33 nM 2.34% | 10000 nM 2.62%

Cc1cn([C@H]2C=C[C@@H](CO)O2)c(=O)[nH]c1=O [stavudine]
inactive: 1 nM -1.15% | 8.33 nM 2.97% | 100 nM 4% | 833.33 nM 2.52% | 10000 nM -1.21%

CCn1c(O)nnc1-c1ccc(Cl)cc1 [5-(4chlorophenyl)-4-ethyl-2,4-dihydro-3H-1,2,4-triazol-3-one]
inactive: 1 nM -1.14% | 8.33 nM -2.31% | 100 nM -1.83% | 833.33 nM 0.79% | 10000 nM 0.03%

CC(=O)N1CCC(NC(=O)c2ccc(F)cc2)CC1
inactive: 1 nM -1.4% | 8.33 nM -1.44% | 100 nM 0.95% | 833.33 nM 0.58% | 10000 nM 0.98%

Nc1nc(O)c2ncn(CCC(CO)CO)c2n1 [penciclovir]
inactive: 1 nM -0.77% | 8.33 nM -0.01% | 100 nM -0.81% | 833.33 nM 0.81% | 10000 nM -2.4%

Nc1nonc1/C(=N/O)Nc1ccc(F)c(Cl)c1
inactive: 1 nM 5.29% | 8.33 nM 3.44% | 100 nM 2.09% | 833.33 nM 0.57% | 10000 nM -2.02%

NC1CCN(c2cccc(Cl)n2)CC1
inactive: 1 nM 0.72% | 8.33 nM -1.55% | 100 nM -4.6% | 833.33 nM -0.29% | 10000 nM -3.39%

CSc1cc2c(cc1C(F)(F)F)N(C(=O)Nc1cccnc1)CC2
inactive: 1 nM -0.31% | 8.33 nM -3.61% | 100 nM 1.56% | 833.33 nM 1.75% | 10000 nM 0.95%

CCCC(CCC)C(=O)NCC(N)=O [valrocemide]
inactive: 1 nM 0.41% | 8.33 nM 1.83% | 100 nM 2.6% | 833.33 nM 0.66% | 10000 nM 3.56%

O=C(NCCCN1CCOCC1)c1ccc(Cl)cc1 [eprobemide]
inactive: 1 nM 0.75% | 8.33 nM 1.72% | 100 nM 4.31% | 833.33 nM -1.08% | 10000 nM 0.69%

Cc1ccc([N+](=O)[O-])cc1S(=O)(=O)N(C)C
inactive: 1 nM -1.97% | 8.33 nM -4.63% | 100 nM -0.38% | 833.33 nM -0.5% | 10000 nM -0.2%

CC(C)(CO)[C@@H](O)C(=O)NCCC(=O)O [pantothenic-acid]
inactive: 1 nM 0.14% | 8.33 nM -0.18% | 100 nM 0.03% | 833.33 nM -0.87% | 10000 nM 2.81%

Cc1cccc(C)c1OCC(C)N (stereo not given) [mexiletine]
inactive: 1 nM 4.03% | 8.33 nM 3.45% | 100 nM 2.85% | 833.33 nM 7.08% | 10000 nM 5.03%

CC(C)c1ccc(C(=O)N=C(N)N)cc1S(C)(=O)=O [cariporide]
inactive: 1 nM 0.61% | 8.33 nM 4.56% | 100 nM 2.44% | 833.33 nM 1.5% | 10000 nM -0.17%

C[C@]12C=CC(=O)C=C1CC[C@@H]1[C@@H]2[C@@H](O)C[C@@]2(C)[C@H]1CC[C@]2(O)C(=O)COC(=O)CCC(=O)O [prednisolone-hemisuccinate]
inactive: 1 nM -1.49% | 8.33 nM 0.74% | 100 nM 3.44% | 833.33 nM 3.76% | 10000 nM 1.85%

CCC[C@H]1C(=O)N2C(N(C)C)=Nc3ccc(C)cc3N2C1=O [azapropazone]
inactive: 1 nM -0.8% | 8.33 nM -0.4% | 100 nM -0.47% | 833.33 nM -0.49% | 10000 nM -3.61%

c1ccc(C(NCc2cccnc2)(c2ccccc2)c2ccccc2)cc1
inactive: 1 nM 1.69% | 8.33 nM 4.02% | 100 nM 1% | 833.33 nM 1.58% | 10000 nM 2.26%

C=C1C[C@@]2(O)O[C@@]3(C[C@H]2C(C)C)[C@@H](C)CC[C@@H]13 [curcumol]
inactive: 1 nM -2.21% | 8.33 nM -1.48% | 100 nM 1.91% | 833.33 nM 0.52% | 10000 nM -2.49%

CCC(=O)N1CCOc2c(cc(-c3ccc(OC)c(OC)c3)cc2OC[C@H]2CCCN(C)C2)C1
inactive: 1 nM 1.79% | 8.33 nM 8.72% | 100 nM 0.95% | 833.33 nM 1.75% | 10000 nM 0.51%

Cc1ccccc1/N=N/c1ccc(/N=N/c2c(O)ccc3ccccc23)c(C)c1 [sudan-IV]
inactive: 1 nM 8.71% | 8.33 nM -0.01% | 100 nM -4.36% | 833.33 nM -0.99% | 10000 nM -2.29%

COc1cc(OC2CCN(C)CC2)ccc1Nc1ncc2c(n1)n(C1CCCC1)c(=O)n2C
inactive: 1 nM 1.63% | 8.33 nM 2.01% | 100 nM -2.6% | 833.33 nM 0.1% | 10000 nM 11.1%

CC(C)=CC[C@@H](O)C1=CC(=O)c2c(O)ccc(O)c2C1=O [Shikonin]
inactive: 1 nM 0.59% | 8.33 nM 0.65% | 100 nM 0.38% | 833.33 nM 3.65% | 10000 nM 2.04%

O=c1c(O)c(-c2ccc(O)c(O)c2)oc2cc(O)cc(O)c12 [quercetin]
inactive: 1 nM 1.33% | 8.33 nM 0.85% | 100 nM 0.21% | 833.33 nM 1.78% | 10000 nM 3.03%

COc1cc2c(cc1OC)C1CC(=O)C(CC(C)C)CN1CC2 (stereo not given) [tetrabenazine]
inactive: 1 nM -2.11% | 8.33 nM 0.64% | 100 nM 1.22% | 833.33 nM 2.22% | 10000 nM 0.85%

CCC[C@@H]1C[C@@H](C(=O)N[C@@H]([C@H]2O[C@H](SC)[C@H](O)[C@@H](O)[C@H]2O)[C@H](C)Cl)N(C)C1
inactive: 1 nM 0.61% | 8.33 nM -0.55% | 100 nM -0.83% | 833.33 nM -2.28% | 10000 nM -4.1%

O=C[C@H](F)[C@@H](O)[C@@H](O)[C@H](O)CO [2-fluoro-2-deoxy-D-galactose]
inactive: 1 nM 1.5% | 8.33 nM 1.13% | 100 nM 1.44% | 833.33 nM 1.15% | 10000 nM 0.92%

C/C(=C(\CCOP(=O)(O)O)SC(=O)c1ccccc1)N(C=O)Cc1cnc(C)nc1N [benfotiamine]
inactive: 1 nM 0.45% | 8.33 nM 2.17% | 100 nM 2.51% | 833.33 nM 1.61% | 10000 nM 0.69%

C[C@@H]1CCN(C(=O)CC#N)C[C@@H]1N(C)c1ncnc2[nH]ccc12
inactive: 1 nM -0.74% | 8.33 nM 0.22% | 100 nM -0.47% | 833.33 nM -2.11% | 10000 nM -0.5%

C[C@@H](N)[C@@H](O)c1ccccc1 [1S,2R-phenylpropanolamine]
inactive: 1 nM -1.52% | 8.33 nM -0.06% | 100 nM -0.95% | 833.33 nM -0.75% | 10000 nM 0.8%

O=C(O[C@H]1C[C@H]2CC[C@@H](C1)[N+]21CCCC1)C(O)(c1ccccc1)c1ccccc1 [trospium]
inactive: 1 nM -1.88% | 8.33 nM 0.55% | 100 nM 1.21% | 833.33 nM -1.72% | 10000 nM -0.69%

NC(=O)CN1C=CCC(C(N)=O)=C1 [caricotamide]
inactive: 1 nM 0.48% | 8.33 nM 2.71% | 100 nM 1.14% | 833.33 nM -1.91% | 10000 nM 0.44%

Cc1cc2nc3c(=O)[nH]c(=O)nc-3n(C[C@H](O)[C@H](O)[C@H](O)COP(=O)(O)O)c2cc1C [riboflavin-5-phosphate-sodium]
inactive: 1 nM 0.5% | 8.33 nM 3.45% | 100 nM -0.48% | 833.33 nM 1.47% | 10000 nM 0.24%

Cc1c(N)nc([C@H](CC(N)=O)NC[C@H](N)C(N)=O)nc1C(=O)N[C@H](C(=O)N[C@H](C)[C@@H](O)[C@H](C)C(=O)N[C@H](C(=O)NCCc1nc(-c2nc(C(=O)NCCC[S+](C)C)cs2)cs1)[C@@H](C)O)[C@@H](OC1OC(CO)C(O)C(O)C1OC1OC(CO)C(O)C(OC(N)=O)C1O)c1cnc[nH]1 (stereo not given in full) [bleomycin]
inactive: 1 nM -3.91% | 8.33 nM -1.18% | 100 nM -1.47% | 833.33 nM -11.3% | 10000 nM -21.5%
